Reference: PubChem BioAssay (NCATS)
Records with an inconclusive call do not appear. Calls of active or inactive are those of the source. Calls come from the whole dose curve; as a rule, active = well fitted curve in the direction sought with a large enough effect; inconclusive = small, poorly fitted or top-dose-only effect, or another doubt; inactive = no such curve, though single readings can be large; an effect the other way counts as inactive or inconclusive.

Assays:
MCC-26 = test: qHTS assay to identify novel small-molecules to repurpose for Merkel cell carcinoma treatment (AID 1296009); conditions: MCC and control cell lines, CellTiter-Glo viability, 72 h; series mostly up to 46 µM; note: nearly all actives have a fitted effect of over 60% in size
Procedure, shortened: (§1)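 Luminescence from CellTiter-Glo, read 10 min after addition at room temperature, reported viability following a 72 hr, 37 degree celsius treatment with NPC or MIPE compounds in titration; values normalized to plate controls.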

MKL-1 = test: as above; conditions: MCC and control cell lines, CellTiter-Glo viability, 72 h; series mostly up to 46 µM
Procedure, shortened: as §1

MKL-2 = test: as above; conditions: MCC and control cell lines, CellTiter-Glo viability, 72 h; series mostly up to 46 µM
Procedure, shortened: as §1

UISO = test: as above; conditions: MCC and control cell lines, CellTiter-Glo viability, 72 h; series mostly up to 46 µM
Procedure, shortened: as §1

WaGa = test: as above; conditions: MCC and control cell lines, CellTiter-Glo viability, 72 h; series mostly up to 46 µM
Procedure, shortened: as §1

CASKI = test: Primary qHTS to identify gynecologic anti-cancer compounds using libraries of approved drugs and bioactive compounds (AID 1345084); conditions: Gynecologic cancer cell panel viability, ATPlite luminescence, 48 h; series mostly up to 57.5 µM; note: nearly all actives have a fitted effect of over 55% in size
Procedure, shortened: (§2)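 In this quantitative HTS, cell killing is estimated from loss of ATP-dependent luciferase light. Cells see five compound concentrations over a 48 h exposure.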

Es-2 = test: as above; conditions: Gynecologic cancer cell panel viability, ATPlite luminescence, 48 h; series mostly up to 57.5 µM
Procedure, shortened: as §2

C33A = test: as above; conditions: Gynecologic cancer cell panel viability, ATPlite luminescence, 48 h; series mostly up to 57.5 µM
Procedure, shortened: as §2

CAOV3 = test: as above; conditions: Gynecologic cancer cell panel viability, ATPlite luminescence, 48 h; series mostly up to 57.5 µM
Procedure, shortened: as §2

Measured: Potency

CC[C@H](C=C[C@@H](C)[C@H]1CC[C@H]2[C@@H]3CC=C4C[C@@H](O)CC[C@]4(C)[C@@H]3CC[C@]12C)C(C)C
inactive: MCC-26 | MKL-1 | MKL-2 | UISO | WaGa

O=[N+]([O-])c1ccc(Nc2ccccc2-c2ccccc2)c2nonc12
inactive: MCC-26 | MKL-1 | MKL-2 | UISO | WaGa

Fc1ccc(C(c2ccc(F)cc2)N2CCN(CC=Cc3ccccc3)CC2)cc1
inactive: MCC-26 | MKL-1 | MKL-2 | UISO | WaGa

CCn1c(-c2nonc2N)nc2cncc(CNC3CCNCC3)c21
inactive: MCC-26 | MKL-1 | UISO | CASKI | Es-2

N#Cc1c(N(CC(=O)O)CC(=O)O)sc(C(=O)O)c1CC(=O)O
inactive: MCC-26 | MKL-1 | UISO | WaGa

Cc1cccc2c1CC[C@H](CN1CCC(c3c(Cl)cccc3Cl)CC1)C[C@@H]2O
inactive: MCC-26 | MKL-1 | MKL-2 | WaGa | C33A | CAOV3 | CASKI | Es-2

CC(=O)NCCC(=O)N[C@@H](CCC(N)=O)C(=O)N[C@@H](CO)C(=O)N[C@@H](CCC(N)=O)C(=O)N[C@@H](CCC(N)=O)C(=O)N[C@H](C(=O)N[C@@H](Cc1ccccc1)C(=O)N[C@]1(C)CCCCCCC=CCCC[C@@](C)(C(=O)N[C@@H](CCC(N)=O)C(=O)N[C@@H](CC(N)=O)C(N)=O)NC(=O)[C@H](CC(C)C)NC(=O)[C@H](CC(C)C)NC(=O)[C@@H](CCCNC(=N)N)NC(=O)[C@H](Cc2c[nH]c3ccccc23)NC(=O)[C@H](CC(C)C)NC(=O)[C@H](CC(N)=O)NC1=O)[C@H](C)O
inactive: MCC-26 | MKL-1 | UISO | WaGa
